# Laboratory results from PubChem BioAssay AID639 (Emory University Molecular Libraries Screening Center, 2007).
# Out of some 86,000 compounds screened, about 1,200 (1.4%) were called active. Rule as the data show it: active = activity above about 200%; inactive = the rest. This excerpt belongs to a sample that is enriched for actives.
# Target: Estrogen receptor (Homo sapiens) (UniProt P03372)
# Test: ERα coactivator recruitment potentiators – biochemical, TR-FRET, ERα LBD, low estradiol, primary screen (AID 639);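 also: binding measured in presence of low estradiol as agonist stimulus; 0% = peptide alone without receptor and 100% = receptor with peptide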
# Conditions: TR-FRET ERalpha-LBD/SRC-Cy5 coactivator binding, 2 h; at 25.6 µM; stronger effect = higher value; 100 = basal binding, no effect
# Estrogen receptor (Homo sapiens), sequence (P03372 whole entry, looked up, the tested form may be a part): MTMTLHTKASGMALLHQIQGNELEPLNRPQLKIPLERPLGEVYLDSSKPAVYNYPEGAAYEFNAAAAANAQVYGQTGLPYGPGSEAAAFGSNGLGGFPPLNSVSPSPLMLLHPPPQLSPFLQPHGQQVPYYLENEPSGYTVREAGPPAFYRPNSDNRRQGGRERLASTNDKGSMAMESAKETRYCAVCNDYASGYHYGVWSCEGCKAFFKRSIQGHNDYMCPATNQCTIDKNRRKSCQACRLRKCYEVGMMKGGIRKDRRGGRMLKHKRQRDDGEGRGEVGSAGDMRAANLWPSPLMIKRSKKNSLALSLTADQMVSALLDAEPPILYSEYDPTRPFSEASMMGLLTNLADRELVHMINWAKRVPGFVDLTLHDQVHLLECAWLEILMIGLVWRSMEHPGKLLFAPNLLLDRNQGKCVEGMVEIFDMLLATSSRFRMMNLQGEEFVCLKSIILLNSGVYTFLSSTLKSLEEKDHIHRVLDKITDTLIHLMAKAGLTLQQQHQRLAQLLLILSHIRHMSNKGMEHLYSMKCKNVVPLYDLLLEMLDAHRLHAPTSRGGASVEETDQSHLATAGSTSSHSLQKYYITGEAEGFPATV
row,SMILES,coactivator binding (% of control)
1,CCOc1ccccc1C1C(C(=O)OC)=CN(C)C=C1C(=O)OC,93.7% (inactive)
2,COCCCNC(=O)CN1CCN(Cc2ccccc2Cl)C1=O,107% (inactive)
3,COc1ccc(N(CC(=O)NC2CCCCC2)C(=O)CNC(=O)c2ccco2)c(OC)c1,113% (inactive)
4,COc1ccc(OC(C)C(=O)Nc2cccnc2)cc1 (configuration not stated),102% (inactive)
5,CCC(C)(C(=O)NC1CCCCC1)N(C)C(=O)c1ccc2c(c1)OCO2 (configuration not stated),107% (inactive)
6,Cc1cc(=O)oc2cc(OCC3CC(c4ccccc4Cl)=NO3)ccc12 (configuration not stated),117% (inactive)
7,O=C1/C(=C/c2cccs2)CCc2ccccc21,66.3% (inactive)
8,CC(C)(C)n1nnnc1C(c1ccc(Cl)cc1)N1CCSCC1 (configuration not stated),105% (inactive)
9,COC(=O)C(C(=O)Nc1cccc(C)n1)C1CCCCCC1 (configuration not stated),76.6% (inactive)
10,COc1ccc(N2CCN(C(=O)CCc3nc(-c4ccc(C)cc4)no3)CC2)cc1,106% (inactive)
11,CCN(CC(=O)Nc1ccccc1OC)C(=O)Cn1cnc2ccccc2c1=O,97.9% (inactive)
12,c1ccc(C(c2ccccc2)N2CCN(Cc3nnnn3C3CCCCC3)CC2)cc1,209% [fluorescence artefact?] (active)
13,COc1ccc(-n2ncc3c(N4CCCc5ccccc54)ncnc32)cc1,97.2% (inactive)
14,O=C(NCc1ccco1)c1cccn2c(=O)c3cc(Br)ccc3nc12,232% [fluorescence artefact?] (active)
15,Cc1cccc(-c2nc3c(c(SCC(=O)N4CCOCC4)n2)CCCC3)c1,94.4% (inactive)
16,Cn1c(C(=O)NCCCN2CCN(c3cccc(Cl)c3)CC2)cc2c(=O)n(C)c3ccccc3c21,132% (inactive)
17,CCOc1cc(-c2cc(-c3ccc(OC)cc3)nc(N)c2C#N)ccc1O,146% (inactive)
18,O=C(Cn1nnc(-c2ccc(CN3CCOCC3)cc2)n1)NC1CCCCC1,123% (inactive)
19,CC(C)C(c1nnnn1CCc1ccccc1)N1CCN(C(=O)c2ccco2)CC1 (configuration not stated),118% (inactive)
20,CCCCCCC12CCC(C(=O)O)(CC1)CC2,104% (inactive)
21,O=C(Oc1ccc(-c2nc(-c3ccccn3)no2)cc1)c1ccccc1,210% (active)
22,COc1ccc(C(=O)N2CC3(C)CC2CC(C)(C)C3)cc1OC (configuration not stated),118% (inactive)
23,C/C(=N\NC(=O)c1ccc(C)cc1)C1C(=O)c2ccccc2C1=O,71.8% (inactive)

row,SMILES,coactivator binding (% of control)
1,COc1ccc(-n2c(C)cc(C(=O)CSc3nnc(-c4cccs4)o3)c2C)cc1,201% (active)
2,Cc1cc(C)n(C(=O)CCNC(=O)c2ccccc2Cl)n1,100% (inactive)
3,COc1ccc(-c2ccc(-c3noc(-c4ccncc4)n3)c(OC)n2)cc1,107% (inactive)
4,COC(=O)COc1ccc(S(=O)(=O)N2CCOCC2)cc1,108% (inactive)
5,CSc1nnc2c(n1)OC(c1ccsc1)N(C(C)=O)c1ccccc1-2 (configuration not stated),348% (active)
6,Cc1ccc(-c2csc(SCC(=O)Nc3cc(C)on3)n2)cc1,98.5% (inactive)
7,CCOC(=O)Cc1csc(NC(=O)CSc2nnc(-c3cccnc3)n2Cc2ccco2)n1,114% (inactive)
8,O=S(=O)(NCCNS(=O)(=O)c1ccccc1)c1ccccc1,108% (inactive)
9,Cc1ccc(C)c(N2C(=O)CS/C2=N\NC(=O)c2ccccc2Cl)c1,102% (inactive)
10,CC(C)c1nc(-c2ccccn2)no1,105% (inactive)
11,COC(=O)c1cc(OC)ccc1-c1ccc(OC)cc1,117% (inactive)
12,COc1ccc(CN(C(=O)CSc2nnc(-c3ccc(OC)c(OC)c3)o2)c2ccc(F)cc2)cc1,95.1% (inactive)
13,O=C(c1ccc2c(c1)OCO2)N1CCN(C(=O)c2ccco2)CC1,103% (inactive)
14,CC(=O)c1ccc(-n2nnnc2SCC(=O)N2CCN(C(=O)c3ccco3)CC2)cc1,102% (inactive)
15,Cc1nc(SCC(=O)Nc2cc(C)on2)c2c3c(sc2n1)CCCC3,128% (inactive)
16,CC(C)N1C(=S)SC(C)(C)C1n1oc(=O)n(-c2ccc(Cl)c(Cl)c2)c1=O (configuration not stated),113% (inactive)
17,CCN1C(=O)/C(=C\N2CCN(c3cccc(Cl)c3)CC2)SC1=S,413% [fluorescence artefact?] (active)
18,COCCn1c(SCc2nnc(-c3ccc(OC)c(OC)c3)o2)nc2sc3c(c2c1=O)CCC3,94.4% (inactive)
19,COc1ccc(C(=O)Nc2nc(-c3ccc(S(=O)(=O)N4CCOCC4)cc3)cs2)cc1,492% [fluorescence artefact?] (active)
20,CCOC(=O)C1=C(c2ccccc2)O/C(=C(/C(=O)OC)C(F)(F)F)S1,360% [fluorescence artefact?] (active)
21,C/C(O)=C\c1nc(=O)c2c(C)cc(C)nc2n1-c1ccccc1,297% [fluorescence artefact?] (active)
22,O=C(OC1CCCCC1=O)c1cccc(S(=O)(=O)NCc2ccccc2)c1 (configuration not stated),96.6% (inactive)
23,CCOc1ccc(-c2nnn(CC(=O)N3CCN(c4ccc(OC)cc4)CC3)n2)cc1OCC,87.8% (inactive)

row,SMILES,coactivator binding (% of control)
1,O=C(NCCc1ccc(Cl)cc1)C1CC(=O)N(C2CCCCC2)C1 (configuration not stated),133% (inactive)
2,COc1ccc(CC(=O)Nc2ccc(-c3nnc(-c4ccccc4)o3)cc2)cc1,184% (inactive)
3,Cc1ccc(C)c(NC2=NCC(=O)N2c2ccc3c(c2)OCCO3)c1,103% (inactive)
4,COCCNC(=O)C(c1ccc(C)o1)N(Cc1cccs1)C(=O)c1snc(C(N)=O)c1N (configuration not stated),117% (inactive)
5,Cc1nc(NC(=O)CN(C)S(=O)(=O)c2ccc(Cl)cc2)sc1C,105% (inactive)
6,O=c1c2ccccc2nc2n1C1(CCCCC1)Cc1ccccc1-2,109% (inactive)
7,Cc1cccc(-n2ncc3c(N4CCc5ccccc54)ncnc32)c1,137% (inactive)
8,O=c1c(-c2ccc3c(c2)OCCO3)c(C(F)(F)F)oc2cc(O)cc(O)c12,346% [fluorescence artefact?] (active)
9,O=c1[nH][nH]c(C(F)(F)F)c1C=NCc1ccccc1Cl,109% (inactive)
10,CCOc1cccc(NC(=O)Cn2nc(-c3ccc4c(c3)OCCO4)ccc2=O)c1,214% (active)
11,COCCn1c(SCc2nc3cc(OC)c(OC)cc3c(=O)[nH]2)nnc1-c1ccncc1,112% (inactive)
12,C=CCn1c(SCc2c(C)noc2C)nc2sc3c(c2c1=O)CCC(C)C3 (configuration not stated),93.6% (inactive)
13,Cc1cc(NS(=O)(=O)c2ccccc2)no1,122% (inactive)
14,CCS(=O)(=O)N1CCC(C(=O)N2CCN(c3ccccc3)CC2)CC1,103% (inactive)
15,COc1ccc(C(C)=O)cc1CN1C(=O)NC2(CCCCC2C)C1=O (configuration not stated),128% (inactive)
16,CCOc1cc(C2C(C(=O)OC)=CN(C3CCCC3)C=C2C(=O)OC)cc(Br)c1O,210% [fluorescence artefact?] (active)
17,CCOc1ccc(NC(=O)Nc2cc(C)on2)cc1,107% (inactive)
18,Cn1c(SCC(=O)N2CCCc3ccccc32)nc2ccccc2c1=O,84.1% (inactive)
19,N#C/C(=C1\CCCN1)c1nc(-c2ccccc2)cs1,116% (inactive)
20,CC1(C)CC(=O)C=C(N2CCCC2)C1,101% (inactive)
21,O=C(NCc1ccco1)c1cc(-c2cccnc2)nc2ccc(Cl)cc12,128% (inactive)
22,Cc1cc(C)n(-c2nc(SCC(=O)N3CCCC3)c3c4c(sc3n2)CCCC4)n1,93.8% (inactive)
23,c1ccc(CCn2nnnc2CN2CCN(C3CCCC3)CC2)cc1,110% (inactive)

row,SMILES,coactivator binding (% of control)
1,CCC(=O)Nc1nc2ccccc2n1Cc1ccccc1C,117% (inactive)
2,O=C(NCc1ccccc1)C1CCCN(S(=O)(=O)c2cccs2)C1 (configuration not stated),91.1% (inactive)
3,CCCCCN1CC(O)=C(c2nc(-c3ccc(Cl)cc3)cs2)C1=N,293% [fluorescence artefact?] (active)
4,CCN1CCN(Cc2c(O)ccc3c(=O)c(-c4ccc(OC)c(OC)c4)c(C(F)(F)F)oc23)CC1,109% (inactive)
5,Cc1ccc(OCC(=O)Nc2ccc(-c3nnc(-c4ccco4)o3)cc2)cc1,172% (inactive)
6,COc1ccccc1NC(=O)CSc1nc2sc(C)c(C)c2c(=O)n1Cc1ccco1,225% (active)
7,CCn1c(SCC(=O)Nc2cccc(F)c2)nnc1-c1cc2cc(Br)ccc2o1,476% (active)
8,CCn1c(SCC(=O)NCC2CCCO2)nc2cc(S(=O)(=O)N3CCCCC3)ccc21 (configuration not stated),88.2% (inactive)
9,CC1(C)C2CCC13CS(=O)(=O)NC3C2 (configuration not stated),96.5% (inactive)
10,N#CCSc1nc2ccccc2c(=O)n1-c1ccccc1,100% (inactive)
11,Cc1cccc(C)c1NC(=O)CSc1nnc(-c2ccccc2)n1Cc1ccc2c(c1)OCO2,98.5% (inactive)
12,Cc1ccc2cc(C#N)c(SCC(=O)NCC3CCCO3)nc2c1C (configuration not stated),240% [fluorescence artefact?] (active)
13,Cc1cccc(-n2nc3c(c2NC(=O)c2ccc(Br)o2)CSC3)c1C,129% (inactive)
14,CCCCc1nc(NCCN)c(C#N)c2c1CSC(C)(C)C2,85.4% (inactive)
15,COc1ccc(NC(=O)CC2COc3ccccc3O2)c(OC)c1 (configuration not stated),104% (inactive)
16,CC(C)C(OC(=O)c1cccs1)C(=O)NC1CCCCC1 (configuration not stated),115% (inactive)
17,Cc1ccc(NC(=S)NC(NC(=O)Cc2cccc3ccccc23)C(Cl)(Cl)Cl)cc1 (configuration not stated),77.9% (inactive)
18,O=S(=O)(NCCc1ccccc1)c1ccccc1,245% [fluorescence artefact?] (active)
19,CCN1CCN(c2ncnc3c2oc2nc(C)c4c(c23)CC(C)(C)OC4)CC1,95.8% (inactive)
20,CCOc1ccc(N=C2NC(=O)S/C2=C\c2ccc(O)cc2)cc1,179% (inactive)
21,CCOC(=O)c1nnn(-c2nonc2OC)c1-c1ccccc1,102% (inactive)
22,COc1cccc(NC(=O)Cc2ccc(C)cc2)c1,96.3% (inactive)
23,Cn1c(=O)c2c(ncn2CC(COCc2ccccc2Cl)OCc2ccccc2Cl)n(C)c1=O (configuration not stated),112% (inactive)
